Values joined by “and” are separate entries in the source; they are usually repeats but may differ in a detail not shown here. Identical values can stand only once. Out of some 5,500 compounds screened, about 2,000 (36%) were called active. Another 18% or so got no clear call; they are omitted. Rule as the data show it: active = normalized growth mostly below about 0.91 (no sharp cut-off); inconclusive = no clear call, values can overlap the other calls; inactive = mostly above about 0.92. Some of the results follow.
Test: chemical genetic growth profiling, strain panel (AID 1159580);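 also: tested at 20 µM; growth read once vehicle control cultures reached saturation at 30 °C; 1 = growth at the plate median or of vehicle wells; lower values mean less growth of the strain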
Details: S. cerevisiae deletion strains, growth OD

Measured: normalized growth

CCCCCC(O)C1C(=O)OC(C)C(O)/C=C/C=C/C=C/C=C/C=C(\C)C(O)CC(O)CC(O)CC(O)CC(O)CC(O)CC1O (configuration not stated)
inactive: locus YAL013W, strain DEP1, hits give low values 1.01 | locus YAL021C, strain ccr4, hits give low values 1.01 | locus YAL026C, strain drs2, hits give low values 0.994 | locus YAL030W, strain snc1, hits give low values 0.985 | locus YBL061C, strain skt5, hits give low values 0.982 | locus YBR009C, strain hhf1, hits give low values 0.996 | locus YBR021W, strain FUR4, hits give low values 1.02 | locus YBR023C, strain chs3, hits give low values 0.989 | locus YBR171W, strain sec66, hits give low values 0.982 | locus YBR229C, strain ROT2, hits give low values 1.01 | locus YBR231C, strain swc5, hits give low values 0.992 | locus YBR279W, strain paf1, hits give low values 0.993 | locus YCL011C, strain gbp2, hits give low values 1 | locus YCL016C, strain dcc1, hits give low values 0.986 | locus YCL029C, strain bik1, hits give low values 1.03 | locus YCL061C, strain MRC1, hits give low values 0.992 | locus YCL069W, strain vba3, hits give low values 0.993 | locus YCR088W, strain abp1, hits give low values 0.993 | locus YDL005C, strain med2, hits give low values 0.995 | locus YDL035C, strain GPR1, hits give low values 1.02 | locus YDL040C, strain nat1, hits give low values 0.99 | locus YDL074C, strain BRE1, hits give low values 1.01 | locus YDL101C, strain DUN1, hits give low values 1.01 | locus YDL134C, strain PPH21, hits give low values 1.01 | locus YDL185W, strain tfp1, hits give low values 1.03 | locus YDL192W, strain arf1, hits give low values 1.04 | locus YDR001C, strain nth1, hits give low values 0.983 | locus YDR069C, strain doa4, hits give low values 0.996 | locus YDR101C, strain arx1, hits give low values 1.02 | locus YDR137W, strain rgp1, hits give low values 1.01 | locus YDR150W, strain NUM1, hits give low values 1.02 | locus YDR159W, strain sac3, hits give low values 0.96 | locus YDR162C, strain NBP2, hits give low values 1.02 | locus YDR195W, strain ref2 0.96 | locus YDR297W, strain sur2, hits give low values 1.01 | locus YDR318W, strain mcm21, hits give low values 1.03 | locus YDR334W, strain swr1, hits give low values 0.986 | locus YDR335W, strain msn5, hits give low values 0.985 | locus YDR388W, hits give low values 1.03 | locus YDR392W, strain spt3, hits give low values 0.937 | locus YDR502C, strain sam2, hits give low values 1.01 | locus YEL003W, strain gim4, hits give low values 0.993 | locus YEL037C, strain rad23, hits give low values 1.02 | locus YEL061C, strain CIN8 (second series), hits give low values 0.98 | locus YEL061C, strain CIN8, hits give low values 1 | locus YER015W, strain faa2, hits give low values 0.991 | locus YER016W, strain bim1, hits give low values 0.986 | locus YER110C, hits give low values 1.02 | locus YER111C, strain swi4, hits give low values 0.996 | locus YER155C, strain BEM2 (second series), hits give low values 0.976 | locus YER155C, strain BEM2, hits give low values 1.02 | locus YER167W, strain BCK2, hits give low values 1.04 | locus YFR010W, strain ubp6, hits give low values 0.984 | locus YGL078C, strain dbp3, hits give low values 1.01 | locus YGL086W, strain mad1, hits give low values 1.03 | locus YGL167C, strain pmr1, hits give low values 0.984 | locus YGL173C, strain kem1, hits give low values 0.993 | locus YGL227W, strain vid30, hits give low values 0.989 | locus YGL240W, strain doc1, hits give low values 0.981 | locus YGL248W, strain PDE1, hits give low values 1.01 | locus YGL253W, strain hxk2, hits give low values 1 | locus YGR078C, strain PAC10, hits give low values 1 | locus YGR135W, strain pre9, hits give low values 1.02 | locus YGR229C, strain SMI1, hits give low values 1.02 | locus YGR252W, strain gcn5, hits give low values 1.04 | locus YHR013C, strain ard1, hits give low values 0.966 | locus YHR027C, strain rpn1, hits give low values 0.994 | locus YHR030C, strain SLT2, hits give low values 1.01 and 0.963 | locus YHR079C, strain IRE1 (second series), hits give low values 1.02 | locus YHR079C, strain IRE1, hits give low values 0.959 | locus YHR094C, strain hxt1, hits give low values 1.02 | locus YHR129C, strain ARP1, hits give low values 1 | locus YHR142W, strain chs7, hits give low values 1.01 | locus YHR200W, strain rpn10, hits give low values 1.02 | locus YIL066C, strain RNR3, hits give low values 1.01 | locus YIL073C, strain SPO22, hits give low values 1.12 | locus YIL125W, strain kgd1, hits give low values 1.03 | locus YIR030C, strain dcg1, hits give low values 1.02 | locus YJL092W, strain hpr5, hits give low values 0.985 | locus YJL095W, strain BCK1 (second series), hits give low values 0.988 | locus YJL095W, strain BCK1, hits give low values 1.01 and 0.975 | locus YJL115W, strain asf1, hits give low values 0.991 | locus YJL129C, strain trk1, hits give low values 0.976 | locus YJL134W, strain LCB3, hits give low values 1.01 | locus YJL154C, strain vps35, hits give low values 0.985 | locus YJL164C, strain tpk1, hits give low values 1 | locus YJL166W, strain qcr8, hits give low values 0.997 | locus YJL168C, strain set2, hits give low values 1.02 | locus YJL187C, strain SWE1 (second series), hits give low values 1 | locus YJL187C, strain SWE1, hits give low values 0.995 | locus YJR043C, strain POL32, hits give low values 1.03 | locus YJR066W, strain TOR1, hits give low values 0.939

— PubChem BioAssay AID1159580 (chemical genetic matrix, 2015)
